Measured values reported in PubChem BioAssay (NCI).
This is part of a sample that, as a whole, favours compounds with a hit. Of some 83,000 tested, about 20% had one in any assay.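 For each line, cells grew in 96-well plates with the test compound present at a single concentration for 48 hours.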 Unmarked numbers belong to inactive results. Calls of active or inactive are those of the source. Rule for the calls: active = growth percent below 10; inactive = the rest.

System: HL-60(TB) leukemia
Assay: NCI-60 one-dose screen, 48 h (100 = growth as untreated, 0 = no growth, -100 = all killed)
Conditions: 10 µM unless noted

SMILES	growth
CC1OC(n2c3ccccc3c3c4c(c5c6ccccc6[nH]c5c32)C(=O)N(CCN[C@H]2CCC[C@@H]2N)C4=O)CC(O)C1O (stereo partly specified)	54.3%
CCCCCC/C=C\CCCCCCCCOc1ccc(CCOP(=O)(O)OCC[N+](C)(C)C)cc1	-15.1% (active)
COc1ccc2[nH]c(=O)c(CNc3ccc(Nc4nccc(-c5ccc(Cl)cc5)n4)cc3)cc2c1	78.2%
CC(C)[C@@]12C[C@@H](OC(=O)[C@H]3CO3)[C@@](C)(O1)[C@@H]1CC[C@@H](C)[C@H]1[C@@H]2OC(=O)/C=C/c1ccccc1	67%
C(=N\Nc1ncnc2sc3c(c12)CCNC3)/c1cccc2ccccc12	99.1%
COc1cc2cc(Oc3ccc(NC(=O)Nc4cc(C(F)(F)F)cc(C(F)(F)F)c4)cc3)c(C)nc2cc1OCCN1CCCCC1	-2.13% (active)
Cc1ccc2c(c1)O/C(=C\c1cccc(OCC(=O)c3ccccc3)c1)C2=O	12.1%
CC(=O)c1ccc(Nc2nc(C(C)=O)c(C)s2)cc1	88%
C=C(C)[C@@H]1CC[C@]2(C)[C@H](CC[C@@H]3[C@@H]([C@@](C)(O)CCC=C(C)C)CC[C@]32C)[C@@]1(C)CCC(=O)O	-24.1% [100 µM] (active)
NC(=O)/C=C/C(=O)c1c(Cl)cccc1Cl	-21.6% (active)
Cc1ccc(O)c(N)c1	115%
Nc1nc(Nc2ccccc2)c2ncn(Cc3cc4c(cc3Br)OCO4)c2n1	-11.7% (active)
NC(=O)N1N=C(c2ccc(Cl)cc2)CC1c1cn(-c2ccccc2)nc1-c1ccc(Cl)cc1 (stereo unspecified)	80.9%
Cn1ccc2c1CC1CN(Cc3ccco3)C(=O)C1C2C(=O)O (stereo unspecified)	98.8%
N[C@H](CS)C(=O)O	109%
Nc1cc(C(=O)O)cc(-n2c(O)c(C=C3N=c4ccccc4=N3)sc2=S)c1	101%
O=[N+]([O-])c1cc(NS(=O)(=O)c2ccccc2)ccc1NS(=O)(=O)c1ccccc1	113%
Cc1nc2nc(N)nc(N)c2nc1C	94.2%

SMILES	growth
COc1cc(OC)c(NC(=O)C(Sc2nc(C)cc(C)c2C#N)c2ccccc2)cc1Cl (stereo unspecified)	94.1%
COc1ccc(N2CCN(Cc3cc(C(=O)/C=C/c4c[nH]c5ccccc45)ccc3O)CC2)cc1	99.9%
Nc1c(C(=O)Nc2ccccc2F)sc2nc3c(cc12)C(=O)CCC3	33.9%
O=C1c2ccccc2C(=O)c2cc(Cn3cc[n+](Cc4ccc5ccccc5c4)c3)ccc21	43%
CS(=O)(=O)c1ccc(/C(=N/NC(N)=S)c2ccc(F)cc2)cc1	99.1%
COc1ccc(/C=N/C2=C(C#N)C(c3ccc(OC)cc3)c3ccc4ccccc4c3O2)cc1 (stereo unspecified)	63.4%
COC(=O)[C@]12CC[C@@H](C)[C@H](C)[C@@H]1C1=CC[C@@H]3[C@@]4(C)C(C=O)=C[C@@](C)(COC(=O)c5ccco5)[C@@H]4[C@H](O)C[C@@]3(C)[C@]1(C)CC2	-21.9% (active)
COc1ccc(CN2CCc3c(Sc4ccccc4)nc(N)nc3C2=O)c(OC)c1	14.3%
CC12O[C@H](C[C@@H](O)[C@H]1O)n1c3ccccc3c3c4c(c5c6ccccc6n2c5c31)C(=O)N(CCCN)C4=O	4.62% (active)
Cc1cc2c(C#N)n3c(c2cc1C)C(=O)C(c1ccccc1)Oc1ccccc1-3 (stereo unspecified)	36.3%
COC(=O)c1cccc(Br)c1	81.6%
COc1ccc(NC(=O)c2ccc(NC3=C(c4ccc(Cl)cc4)C(=O)NC3=O)cc2)cc1	80.3%
O=C(Nc1cccc(N=Cc2c(O)ccc3ccccc23)c1)c1ccccc1	109%
O=C1Nc2ccc(Br)cc2/C1=N\N=C/c1cn(Cc2ccccc2)c2ccccc12	84.4%
c1ccc2nc(Cn3cc[n+](Cc4ccc5ccccc5n4)c3)ccc2c1	8.58% (active)
CCCCCC(=O)O[C@]1(C(C)=O)CCC2C3CCC4=CC(=O)CC[C@]4(C)C3CC[C@@]21C (stereo partly specified)	-43.2% (active)
Cc1cccc(Cl)c1NC(=O)c1cnc(Nc2cc(N3CCOCC3)cc(S(C)(=O)=O)c2)s1	110%
O=c1[nH]c2ccc(Br)cc2c2c1C(c1ccc(Cl)cc1)c1c(ncn3nc(-c4ccco4)nc13)O2 (stereo unspecified)	72.7%
